Bioassay records as filed in PubChem.
An excerpt weighted towards active compounds, which were near 2.2% of everything screened.
TROY signal inh – inhibitors of TROY-dependent NF-kB signaling | Q293 LMP1-TROYcd NF-kB luciferase reporter, 4 h | inhibition, % at 10 µM | hit rate 0.98% among 360,000 | AID 1347056;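 active = compounds whose plate-normalised and pattern-corrected inhibition of the luciferase reporter signal at the single screening dose is 50% or more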
LGR2 inh – blocks bursicon-induced cAMP signaling via Drosophila LGR2. HEK293 LGR2, CRE-luciferase, bursicon-stimulated, 4 h. inhibition, % at 9.99 µM. hit rate 0.35% among 380,000. AID 720647;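 active = drop in luminescence signal, shown as inhibition above about 50% in the replicate tests, limit read from the data, passing the limit was not always enough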;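 also: agonist challenge used bursicon conditioned medium at about half maximal strength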
TWEAK-Fn14 inh – TWEAK-Fn14 signaling inhibition; TWEAK-stimulated Fn14 reporter cells, luciferase luminescence, 8 h; inhibition, % at 10 µM; hit rate 2% among 360,000; in the data active = inhibition above about 50%
HSP90 inh – HSP90 refolding inhibition in rabbit reticulocyte lysate; luciferase refolding luminescence, 3 h; inhibition, % at 5.6 µM; hit rate 0.91% among 290,000; AID 1789;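 active = inhibition above the screen-wide mean plus 3 SD, computed separately per campaign, cut at about 16% in these data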;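 also: inhibitors lower the luminescence because luciferase stays unfolded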
Hits are given with their value.

COc1ccc(C(CC(=O)c2ccc(C)cc2)C(C#N)C#N)cc1OC (stereo not given) was read as TROY signal inh inactive, LGR2 inh 53, TWEAK-Fn14 inh 88 and HSP90 inh inactive.
For COC(=O)C1CCN(C(=O)CCCOc2ccccc2)CC1 the results were TROY signal inh inactive, TWEAK-Fn14 inh 51 and HSP90 inh inactive.
Screening CCC(CC)COC(=O)C1=C(C)NC(=O)NC1c1ccccc1Br (stereo not given) returned TROY signal inh inactive, LGR2 inh inactive, TWEAK-Fn14 inh 81 and HSP90 inh inactive.
For CC(=O)c1cccc(NC(=O)c2cccc3c(-c4cccc(C(N)=O)c4)coc23)c1 the results were TROY signal inh 63.8, LGR2 inh inactive and TWEAK-Fn14 inh 83.3.
C#CCOCCOCCOCCNc1nc(N2CCN(C(=O)CCCCCCCCCCNC(=O)[C@@H](CCC(=O)O)n3cc(CCCCCN)nn3)CC2)nc(N2CCN(C(=O)CCCCCCCCCCNC(=O)[C@H](CCCCN)n3cc(C[C@@H](C)CC)nn3)CC2)n1 was read as TROY signal inh inactive and TWEAK-Fn14 inh inactive.
COc1ccc(Cl)cc1NC(=O)C/C(C)=N/NC(=O)c1ccccc1[N+](=O)[O-] was read as TROY signal inh inactive, LGR2 inh inactive, TWEAK-Fn14 inh inactive and HSP90 inh inactive.
Screening CN(C(=O)c1cccc(NC(=O)Cc2ccc(NC(=O)C3CCCN(C(=O)CCc4ccccc4)C3)cc2)c1)C1CCCCC1 (stereo not given) returned TROY signal inh 62, LGR2 inh inactive and TWEAK-Fn14 inh 89.
`O=C1[C@@H]2Cc3ccccc3CN2C(=O)N1c1cccc(F)c1` gave TROY signal inh 62, TWEAK-Fn14 inh inactive and HSP90 inh inactive.
O=C(C[C@@H]1C=C[C@H](NS(=O)(=O)c2ccccc2)[C@@H](CO)O1)N1CCN(c2ccccc2)CC1 was read as LGR2 inh inactive.
For COc1ccc(/C=N/NC(=S)Nc2cccc(C(=O)O)c2)cc1 the results were TROY signal inh inactive, LGR2 inh 75, TWEAK-Fn14 inh 50 and HSP90 inh inactive.
Screening CCn1c(Cl)c(C=O)s/c1=N\S(=O)(=O)c1ccccc1 returned TROY signal inh inactive, LGR2 inh inconclusive, TWEAK-Fn14 inh 99 and HSP90 inh inactive.
For COc1cccc(C#Cc2ccc([C@H]3[C@@H](CO)N4C(=O)CN(C(=O)c5ccccc5)C[C@H]34)cc2)c1 the results were LGR2 inh inactive.
For COc1cccc(CN2CCC2(C)C(=O)Nc2cccc(NS(C)(=O)=O)c2)c1OC (stereo not given) the results were TROY signal inh inactive, LGR2 inh inactive and TWEAK-Fn14 inh 67.
Screening COc1cccc(S(=O)(=O)N[C@H]2C=C[C@H](CC(=O)NCc3ccccc3)O[C@@H]2CO)c1 returned LGR2 inh inactive.
`O=C(C[C@H]1CC[C@@H]2[C@H](COC[C@@H](O)CN2C(=O)C2CCOCC2)O1)NCc1ccncc1` gave LGR2 inh inactive.
`CCCN1CN(CCc2ccccc2)CNC1=S` gave TROY signal inh inactive, LGR2 inh inactive, TWEAK-Fn14 inh 104 and HSP90 inh inactive.
Screening C[C@@H]1CN([C@H](C)CO)C(=O)c2cccc(NC(=O)C3CCCCC3)c2O[C@H]1CN(C)C(=O)Nc1cccc2ccccc12 returned LGR2 inh inactive.
`c1ccc(-c2cnc(-c3ccccc3)nn2)cc1` gave TROY signal inh inactive, LGR2 inh 74 and TWEAK-Fn14 inh inactive.
OCCN(CCO)c1cc2c3ccccc3ccc2c2ccccc12 was read as TROY signal inh 51, LGR2 inh 85 and TWEAK-Fn14 inh 99.
Screening COc1cc(/C=N/NC(=O)c2ccccc2)ccc1O returned TROY signal inh inactive, LGR2 inh inactive, TWEAK-Fn14 inh inactive and HSP90 inh inactive.
Screening COc1ccccc1C#Cc1ccc2c(c1)[C@H]1[C@H](CCN1S(=O)(=O)c1cccc(C)c1)[C@H](CO)N2 returned LGR2 inh inactive.
`CC(C)Cn1c(C(C)C)nc([N+](=O)[O-])c1Sc1ccc(Cl)cn1` gave TROY signal inh inactive, TWEAK-Fn14 inh inactive and HSP90 inh inactive.
Screening O=C(/C=C/c1cccc([N+](=O)[O-])c1)N1CCN(c2ccccn2)CC1 returned TROY signal inh inactive, LGR2 inh inactive, TWEAK-Fn14 inh inactive and HSP90 inh inactive.
For COc1ccc2c(c1)c(/C=N/Nc1nc3ccccc3[nH]1)c(C)n2C the results were TROY signal inh 54, LGR2 inh 59, TWEAK-Fn14 inh 88 and HSP90 inh inactive.
`COc1ccc2c3c(n(C)c2c1)[C@H](CO)N(Cc1ccccc1)CC31CCN(C(=O)c2ccccc2F)CC1` gave LGR2 inh inactive.
Screening C[C@@H]1CN([C@@H](C)CO)C(=O)c2cccc(NC(=O)Nc3ccc(C(F)(F)F)cc3)c2O[C@@H]1CN(C)C(=O)Nc1ccc(C(F)(F)F)cc1 returned LGR2 inh inactive.
For CCOC(=O)c1nn(-c2c(C)n(C)n(-c3ccccc3)c2=O)cc1O the results were TWEAK-Fn14 inh 61.5 and HSP90 inh inactive.
`COc1cccc(CNC(=O)[C@@H]2N[C@@H]3c4ccc(/C=C/c5ccccc5)c(=O)n4C[C@@H]3[C@H]2CO)c1` gave LGR2 inh inactive.
Cc1ccc(OCC(=O)NNc2c3ccccc3nc3ccccc23)cc1 was read as TROY signal inh inactive, LGR2 inh inactive, TWEAK-Fn14 inh 72 and HSP90 inh inactive.
Screening CCOc1cc2[nH]c(=O)n(CCCN3CCN(c4ccc(OC)cc4)CC3)c(=O)c2cc1OCC returned TROY signal inh inactive, LGR2 inh inactive, TWEAK-Fn14 inh 87.1 and HSP90 inh inactive.
`CCCc1c(O)c2ccccc2[nH]c1=O` gave TWEAK-Fn14 inh 79.8 and HSP90 inh inactive.
For CC(=O)N1[C@H](CO)[C@H](c2ccccc2)C12CN(C(=O)c1ccccc1)C2 the results were LGR2 inh inactive.
C[C@H](CO)N1C[C@H](C)[C@@H](CN(C)S(=O)(=O)c2cccs2)OCCCC[C@H](C)Oc2ccc(NS(=O)(=O)c3cn(C)cn3)cc2C1=O was read as LGR2 inh inactive.
CCCc1nc([N+](=O)[O-])c(S(=O)(=O)c2ccccc2)n1CC(C)C was read as TROY signal inh inactive, LGR2 inh inactive, TWEAK-Fn14 inh 83.2 and HSP90 inh inactive.
Screening Cc1ccc(OCCNC(=O)c2cccc(S(=O)(=O)NCc3ccccc3)c2)cc1 returned TROY signal inh 67.0, LGR2 inh inactive and TWEAK-Fn14 inh inactive.
COCC(=O)Nc1ccc2c(c1)[C@H]1C[C@@H](CC(=O)N3CCc4ccccc4C3)O[C@H](CO)[C@H]1O2 was read as LGR2 inh inactive.
Screening Cc1[nH]nc(S(=O)CC(=O)O)c1[N+](=O)[O-] (stereo not given) returned TROY signal inh 87.6, LGR2 inh inactive, TWEAK-Fn14 inh 61.3 and HSP90 inh inactive.
CCOC(=O)CNC(=O)CSc1ccc(-c2nc3ccccc3[nH]2)cn1 was read as TROY signal inh inactive, LGR2 inh inactive, TWEAK-Fn14 inh inactive and HSP90 inh inactive.
`Cc1ccc(-c2nc(N)sc2C)cc1` gave TROY signal inh 88.2, LGR2 inh inactive, TWEAK-Fn14 inh inactive and HSP90 inh inactive.
For CN1CCN(c2ccc(NC(=O)c3sc4ccccc4c3Cl)cc2)CC1 the results were TROY signal inh 60, LGR2 inh 64, TWEAK-Fn14 inh inactive and HSP90 inh inactive.
For CCCNC(=O)Nc1ccc2c(c1)OC[C@@H](C)N(Cc1ccccc1)C[C@@H](C)[C@H](OC)CN(C)C2=O the results were LGR2 inh inactive.
